# Source: the supplement of paper PMC3334620
# The full ranking holds about 33,000 sequences; the median of “E-score (-0.5 to 0.5)” is about -0.043, and the highest 2% start at about 0.37. Only a selection was taken, and the highest values are over-represented in it overall.
# Molecular target: T1, Upc2 (UniProt Q12151)
# T1 sequence: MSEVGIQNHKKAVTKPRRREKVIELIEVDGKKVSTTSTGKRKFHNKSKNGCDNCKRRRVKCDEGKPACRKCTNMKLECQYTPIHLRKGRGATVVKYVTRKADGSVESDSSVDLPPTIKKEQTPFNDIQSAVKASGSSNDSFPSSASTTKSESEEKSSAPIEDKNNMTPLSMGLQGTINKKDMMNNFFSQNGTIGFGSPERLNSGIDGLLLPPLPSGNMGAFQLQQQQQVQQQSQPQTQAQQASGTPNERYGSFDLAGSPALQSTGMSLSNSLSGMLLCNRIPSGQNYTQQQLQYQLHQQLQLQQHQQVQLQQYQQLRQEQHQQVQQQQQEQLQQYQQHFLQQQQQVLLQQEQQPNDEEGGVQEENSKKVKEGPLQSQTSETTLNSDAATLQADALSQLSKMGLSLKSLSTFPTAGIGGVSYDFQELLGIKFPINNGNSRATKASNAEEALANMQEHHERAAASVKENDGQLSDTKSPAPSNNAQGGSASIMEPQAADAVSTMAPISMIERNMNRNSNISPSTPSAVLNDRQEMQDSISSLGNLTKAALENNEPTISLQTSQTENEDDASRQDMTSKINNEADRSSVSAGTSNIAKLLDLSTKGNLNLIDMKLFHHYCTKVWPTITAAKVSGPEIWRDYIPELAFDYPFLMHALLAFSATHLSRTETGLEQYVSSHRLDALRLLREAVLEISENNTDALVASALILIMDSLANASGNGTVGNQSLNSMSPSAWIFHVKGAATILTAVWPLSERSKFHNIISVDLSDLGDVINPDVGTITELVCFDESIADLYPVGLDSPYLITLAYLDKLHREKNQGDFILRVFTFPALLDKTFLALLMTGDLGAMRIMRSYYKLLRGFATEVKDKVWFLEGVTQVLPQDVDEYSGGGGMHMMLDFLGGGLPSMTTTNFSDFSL
# Assay: PBM E-score (8-mer binding enrichment) (E-score (-0.5 to 0.5)); higher = stronger / more preferred TF binding
# Conditions: protein concentration: 200 nM; construct: GST-full length
# Summary of the method: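 Each ungapped eight-base word and its reverse complement, pooled, received an E-score from the Universal PBM Analysis Suite. Underlying scans, normalised with masliner, recorded fluorescent anti-GST bound to GST-tagged yeast transcription factors. These were applied at about 100-200 nM to universal all-10-mer Agilent arrays double-stranded by primer extension.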
row,Sequence,PBM E-score
1,AGACCCAT,-0.186
2,AGCGTATA,0.444
3,GTTGTCAA,-0.00594
4,AGCGAACT,0.0961
5,CCAGTACA,-0.157
6,CGTATACA,0.474
7,GTACGGAA,0.377
8,AGCTTGAT,-0.129
9,GGTAAACA,0.111
10,ACTCTACT,0.0626
11,AAGCTGCG,-0.0191
12,AGTACCGA,-0.0766
13,GAAACAAA,0.0262
14,ACCGGTTA,0.118
15,TCTGATCA,-0.317
16,CGATATGC,0.149
17,ATATACGG,0.456
18,CGTATAAG,0.481
19,CATCTGGG,-0.133
20,AAAAACGT,0.0237
21,TCAGACAA,-0.17
22,TCTCCTAA,-0.00947
23,AATCGTAC,0.43

row,Sequence,PBM E-score
1,CACGACTG,0.0762
2,CACTAGGA,-0.245
3,AAGATCGG,-0.0541
4,CTCGTTTC,0.452
5,CTAAATTC,0.0497
6,ACAAAGGA,-0.0862
7,GCCTTGAA,-0.189
8,CCTTGTCC,-0.205
9,CTGGTCAA,-0.17
10,ATAGGTCC,-0.132
11,CTTAACGA,0.464
12,CTATCAGA,-0.13
13,ACGAGCGA,0.379
14,ACAGTTTC,-0.0564
15,ATGAGTGA,-0.101
16,AGCTCGTC,0.103
17,TTGCCCAA,-0.0249
18,GGTCTGCA,-0.156
19,GAGTTCTA,-0.141
20,TACGAGGA,0.464
21,GGGAACGA,0.466
22,CGTGCATA,-0.0557
23,ACTCGGTC,0.0379

row,Sequence,PBM E-score
1,ATACGGGC,0.426
2,GTCGTAAC,0.408
3,AATGGAGA,-0.179
4,AGAGCCCG,-0.0194
5,CTCCGTAA,0.285
6,GAACTGGC,-0.158
7,GCTTCGCA,0.186
8,ACGTTTAG,0.397
9,AGACGAGC,0.206
10,GACGTAGC,0.0263
11,ATGCCAAC,0.0593
12,CCGAACCA,-0.127
13,CCGGTACA,0.106
14,CACAAACA,-0.0461
15,CGTTTGCC,0.323
16,CGCAGTAG,-0.0605
17,ACATTCGA,0.0307
18,TCATACCA,-0.0495
19,GACGATGA,-0.00259
20,ATAGATTC,-0.12
21,ACGTACGA,0.431
22,ATTTTGCA,-0.0911
23,CTCTCGTC,0.0223

row,Sequence,PBM E-score
1,AGCCAACC,0.0299
2,GCAAACGA,0.462
3,AAGCTGGT,-0.0392
4,CGCCGTAG,0.0712
5,GTTTACTA,0.224
6,TTGACCAA,-0.179
7,CGTAAATA,0.34
8,GTTAAAAA,0.11
9,AAATACGC,0.212
10,GCAGTTTA,0.0629
11,AGAGGGTG,-0.171
12,GCTTACAA,-0.0171
13,ATCCGAAC,0.146
14,CATTAGCG,0.197
15,CGTACCGC,0.416
16,ATGGGAGA,-0.251
17,ATGCAACG,0.113
18,ACAGATGC,-0.00973
19,CGGGAACC,-0.12
20,ATGGACCA,0.0213
21,CACTTAAG,-0.0164
22,CGCTCGGA,0.163
23,GGGTGCAC,-0.128

row,Sequence,PBM E-score
1,CACCACGC,-0.221
2,GGACGAAA,-0.0427
3,CACCACCC,-0.124
4,ACCTCGTA,0.462
5,TACGAGTA,0.453
6,AGCGTGGA,-0.0828
7,CCGGTGCA,-0.153
8,AGTATGAC,0.0571
9,TCGCCGCA,-0.0606
10,CATTTACC,-0.152
11,CACGTACA,0.272
12,TAAGAAGA,0.11
13,GTACGGCA,0.364
14,CCGGAGCA,-0.0221
15,AAAGAAGT,-0.0114
16,GGATTGTA,0.107
17,ATGTATAA,0.0845
18,TCAAACGA,0.471
19,CACCAATC,-0.249
20,CTGACGTA,0.164
